Data from PubChem BioAssay AID1159580 (chemical genetic matrix, 2015).
“And” between values parts separate entries of the source, which are not always exact repeats. Equal entries are not always repeated. Hit rate of the full screen: of about 5,500 compounds, about 2,000 (36%) were called active. About 18% were inconclusive and are not listed. Cut-off read from the data, not from the text of the source: active = normalized growth mostly below about 0.91 (no sharp cut-off); inconclusive = no clear call, values can overlap the other calls; inactive = mostly above about 0.92. The list shows a part of the results.

Assay: chemical genetic growth profiling, strain panel (AID 1159580);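 note: tested at 20 µM; growth read once vehicle control cultures reached saturation at 30 °C; 1 = growth at the plate median or of vehicle wells; lower values mean less growth of the strain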
Settings: S. cerevisiae deletion strains, growth OD
[1] = locus YAR019C, strain CDC15, hits give low values
[2] = locus YBL105C, strain PKC1, hits give low values
[3] = locus YBR135W, strain CKS1, hits give low values
[4] = locus YBR136W, strain MEC1, hits give low values
[5] = locus YBR160W, strain CDC28, hits give low values
[6] = locus YDL017W, strain CDC7, hits give low values
[7] = locus YDL028C, strain MPS1, hits give low values
[8] = locus YDL101C, strain DUN1, hits give low values
[9] = locus YDL108W, strain KIN28, hits give low values
[10] = locus YDL132W, strain cdc53, hits give low values
[11] = locus YDL214C, strain PRR2, hits give low values
[12] = locus YDR052C, strain DBF4, hits give low values
[13] = locus YDR054C, strain cdc34, hits give low values
[14] = locus YDR226W, strain ADK1, hits give low values
[15] = locus YDR477W, strain SNF1, hits give low values
[16] = locus YER123W, strain YCK3, hits give low values
[17] = locus YER133W, strain GLC7, hits give low values
[18] = locus YFL009W, strain cdc4, hits give low values
[19] = locus YFL029C, strain CAK1, hits give low values
[20] = locus YFR003C, strain YPI1, hits give low values
[21] = locus YFR019W, strain FAB1, hits give low values
[22] = locus YFR028C, strain CDC14, hits give low values
[23] = locus YGR040W, strain KSS1, hits give low values
[24] = locus YGR052W, strain FMP48, hits give low values
[25] = locus YGR092W, strain DBF2, hits give low values
[26] = locus YHR030C, strain SLT2, hits give low values
[27] = locus YHR079C, strain IRE1, hits give low values
[28] = locus YHR082C, strain KSP1, hits give low values
[29] = locus YHR205W, strain SCH9, hits give low values
[30] = locus YIL147C, strain SLN1, hits give low values
[31] = locus YJL095W, strain BCK1, hits give low values
[32] = locus YJL128C, strain PBS2, hits give low values
[33] = locus YJL157C, strain FAR1, hits give low values
[34] = locus YJR016C, strain ILV3, hits give low values
[35] = locus YJR066W, strain TOR1 (second series), hits give low values
[36] = locus YJR066W, strain TOR1, hits give low values
[37] = locus YKL048C, strain ELM1, hits give low values
[38] = locus YKL067W, strain YNK1, hits give low values
[39] = locus YKL101W, strain HSL1, hits give low values
[40] = locus YKL193C, strain SDS22, hits give low values
[41] = locus YKL203C, strain TOR2, hits give low values
[42] = locus YLR113W, strain HOG1, hits give low values
[43] = locus YLR133W, strain CKI1, hits give low values
[44] = locus YLR403W, strain SFP1, hits give low values
[45] = locus YML070W, strain DAK1, hits give low values
[46] = locus YMR001C, strain CDC5, hits give low values
[47] = locus YMR205C, strain PFK2 (second series), hits give low values
[48] = locus YMR277W, strain FCP1, hits give low values
[49] = locus YNL006W, strain LST8, hits give low values
[50] = locus YNL020C, strain ARK1, hits give low values
[51] = locus YNL161W, strain CBK1, hits give low values
[52] = locus YNL183C, strain NPR1, hits give low values
[53] = locus YNL207W, strain RIO2, hits give low values
[54] = locus YNL222W, strain SSU72, hits give low values
[55] = locus YNL307C, strain MCK1 (second series), hits give low values
[56] = locus YOL078W, strain AVO1, hits give low values
[57] = locus YOL136C, strain PFK27, hits give low values
[58] = locus YOR061W, strain CKA2, hits give low values
[59] = locus YOR119C, strain RIO1, hits give low values
[60] = locus YOR231W, strain MKK1, hits give low values
[61] = locus YOR329C, strain SCD5, hits give low values
[62] = locus YPL031C, strain PHO85, hits give low values
[63] = locus YPL153C, strain RAD53, hits give low values
[64] = locus YPL209C, strain IPL1, hits give low values
[65] = locus YPL256C, strain CLN2, hits give low values
[66] = locus YPR025C, strain CCL1, hits give low values
[67] = locus YPR106W, strain ISR1, hits give low values
[68] = locus YPR111W, strain DBF20, hits give low values
[69] = strain NNK1, hits give low values
[70] = strain TSCII, hits give low values

Measured: normalized growth

COc1cc(CC/C(C)=N/O)ccc1OCc1ccc(Cl)cc1Cl
inactive: [1] 0.977 | [2] 0.972 | [3] 0.978 | [4] 0.977 | [5] 0.981 | locus YBR229C, strain ROT2, hits give low values 0.934 | locus YCL061C, strain MRC1, hits give low values 0.931 | [6] 0.979 | [7] 0.978 | [8] 0.992 and 0.922 | [9] 0.978 | [10] 0.982 | locus YDL134C, strain PPH21, hits give low values 0.925 | [11] 0.944 | [12] 0.989 | [13] 0.998 | locus YDR150W, strain NUM1, hits give low values 0.911 | [14] 1 | [15] 0.952 | locus YEL061C, strain CIN8, hits give low values 0.929 | [16] 0.939 | [17] 0.937 | [18] 0.968 | [19] 0.98 | [20] 0.976 | [21] 0.953 | [22] 0.984 | [23] 0.948 | [24] 0.973 | [25] 0.952 | [27] 0.885 | [28] 1.02 | locus YHR087W, strain rtc3, hits give low values 0.935 | [29] 0.939 | [30] 0.982 | [31] 0.938 | [32] 0.932 | [33] 0.918 | [34] 0.978 | [35] 0.913 | [36] 1.01 | [37] 0.986 | [38] 0.942 | [39] 0.949 | [40] 0.979 | [41] 0.972 | locus YLR058C, strain SHM2 (second series), hits give low values 0.976 | [42] 0.881 | [43] 0.944 | [44] 0.942 | [45] 0.936 | [46] 0.971 | [47] 0.965 | locus YMR219W, strain ESC1, hits give low values 0.998 | locus YMR263W, strain SAP30, hits give low values 0.912 | [48] 0.979 | [49] 0.974 | [50] 0.935 | locus YNL153C, strain GIM3, hits give low values 0.94 | [51] 0.976 | [52] 0.978 | [53] 0.979 | [54] 0.98 | [55] 0.932 | locus YNL322C, strain KRE1, hits give low values 0.98 | [56] 0.983 | [57] 0.921 | [58] 0.966 | [59] 1.02 | [60] 0.929 | [61] 0.976 | [62] 0.94 | [63] 0.95 | [64] 0.976 | [66] 0.979 | [67] 0.976 | [68] 0.993 | [69] 0.976 | [70] 0.973
active: locus YAL013W, strain DEP1, hits give low values 0.908 | locus YGR078C, strain PAC10, hits give low values 0.92 | [26] 0.242 and 0.801 | locus YJR043C, strain POL32, hits give low values 0.91 | locus YJR075W, strain HOC1, hits give low values 0.879 | locus YKL190W, strain CNB1, hits give low values 0.762 | locus YLR039C, strain RIC1, hits give low values 0.694 | locus YLR085C, strain ARP6, hits give low values 0.307 | locus YLR262C, strain YPT6, hits give low values 0.803 | locus YML094W, strain GIM5, hits give low values 0.865 | locus YNL298W, strain CLA4 (second series), hits give low values 0.784 | locus YNR030W, strain Alg12, hits give low values 0.803 | locus YOL006C, strain TOP1, hits give low values 0.579 | locus YPL055C, strain LGE1, hits give low values 0.727 | locus YPL241C, strain CIN2, hits give low values 0.822 | [65] 0.863 | locus YPR135W, strain CTF4, hits give low values 0.388

COc1cc(CC/C(C)=N\O)ccc1OCc1ccc(Cl)c(Cl)c1
active: [26] 0.831 | [42] 0.816
inactive: [1] 0.973 | [2] 0.964 | [3] 0.97 | [4] 0.96 | [5] 0.975 | [6] 0.963 | [7] 0.959 | [8] 0.975 | [9] 0.947 | [10] 0.983 | [11] 0.818 | [12] 0.971 | [13] 0.968 | [14] 0.973 | [15] 0.868 | [16] 0.767 | [17] 0.864 | [18] 0.968 | [19] 0.968 | [20] 0.968 | [21] 0.808 | [22] 0.983 | [23] 0.862 | [24] 0.881 | [25] 0.824 | [27] 0.871 | [28] 0.883 | [29] 0.869 | [30] 0.962 | [31] 0.849 | [32] 0.916 | [33] 0.823 | [34] 0.969 | [35] 0.786 | [36] 0.867 | [37] 0.934 | [38] 0.865 | [39] 0.852 | [40] 0.968 | [41] 0.932 | [43] 0.875 | [44] 0.865 | [45] 0.82 | [46] 0.967 | [47] 0.877 | [48] 0.968 | [49] 0.975 | [50] 0.851 | [51] 0.973 | [52] 0.885 | [53] 0.965 | [54] 0.969 | [55] 0.845 | [56] 0.978 | [57] 0.84 | [58] 0.818 | [59] 0.931 | [60] 0.842 | [61] 0.972 | [62] 0.858 | [63] 0.833 | locus YPL204W, strain HRR25, hits give low values 0.873 | [64] 0.968 | [65] 0.893 | [66] 0.98 | [67] 0.968 | [68] 0.962 | [69] 0.953 | [70] 0.97
